Reference: PubChem BioAssay AID1211 (NMMLSC, 2008)
Activity calls are given as the source filed them. How the calls were made is not given here.

Biological target: Estrogen receptor (Homo sapiens) (UniProt P03372)
Test: displacement of fluorescent estrogen from ERalpha – cell-based, Cos7 ERalpha-GFP, flow cytometry, primary screen (AID 1211);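 further: 0% = DMSO vehicle wells and 100% = no E2-Alexa633 signal left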
Details: fluorescent ligand competition, at 10 µM, hits give high values

Chain of Estrogen receptor (Homo sapiens) (P03372 whole entry, looked up): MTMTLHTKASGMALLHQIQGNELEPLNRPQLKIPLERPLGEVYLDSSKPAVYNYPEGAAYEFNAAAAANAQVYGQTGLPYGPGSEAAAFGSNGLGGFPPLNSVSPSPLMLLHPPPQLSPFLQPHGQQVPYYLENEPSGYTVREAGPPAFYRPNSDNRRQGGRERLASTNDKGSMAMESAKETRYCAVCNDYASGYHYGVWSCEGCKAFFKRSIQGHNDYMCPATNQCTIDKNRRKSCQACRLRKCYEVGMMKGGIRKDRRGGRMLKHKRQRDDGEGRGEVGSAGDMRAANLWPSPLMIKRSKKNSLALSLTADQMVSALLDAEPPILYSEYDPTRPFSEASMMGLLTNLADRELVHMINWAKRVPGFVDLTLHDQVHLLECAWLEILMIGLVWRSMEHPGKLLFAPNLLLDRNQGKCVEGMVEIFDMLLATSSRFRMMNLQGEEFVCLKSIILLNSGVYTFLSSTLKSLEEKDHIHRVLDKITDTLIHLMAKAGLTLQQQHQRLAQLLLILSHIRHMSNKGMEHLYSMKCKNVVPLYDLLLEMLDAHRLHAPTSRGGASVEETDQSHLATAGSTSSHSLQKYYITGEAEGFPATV

Inhibition of ligand binding, inactive:
COc1cc([N+](=O)[O-])cc2c1NC(c1ccc(Cl)cc1)C1CC=CC21 (stereo unspecified) 46%, Cc1noc(C)c1CSCC(=O)OCC(=O)Nc1sccc1C#N 2%, CCC(Oc1ccc2c3c(c(=O)oc2c1C)CCC3)C(=O)OC (stereo unspecified) 15%, COC(=O)c1ccc(C2Nc3ccc(/C(C)=N/NC(=O)C(OC)c4ccccc4)cc3C3C=CCC32)cc1 (stereo unspecified) 0%, Cn1c(SCC(=O)N2c3ccccc3CCc3ccccc32)nnc1-c1cc2ccccc2cc1O 34%, CCOC(=O)c1ccc2c(c1)C1C=CCC1C(c1cccc([N+](=O)[O-])c1)N2 (stereo unspecified) 21%, O=c1oc2cc(O)ccc2c2c1CCCC2 7%, Oc1ccc(-c2[nH]nc(-c3ccccc3)c2-c2nc3ccccc3[nH]2)cc1 33%, O=C1CC(c2ccc3c(c2)OCO3)c2ccc3ccccc3c2N1 (stereo unspecified) 0%, COc1cccc(C2NCCc3cc(OC)c(OC)cc32)c1 (stereo unspecified) 10%, C=CCn1c(COc2ccccc2F)nnc1SCC(=O)NC(=O)NCc1ccco1 11%, COc1cccc(C2Nc3c(F)cc(Br)cc3C3C=CCC32)c1OC (stereo unspecified) 60%, C=C1c2ccc(OC)cc2NC(=O)N1c1ccccc1 4%, COc1ccc(C2CC(c3ccccc3)=NN2C(=O)CSc2nccc(=O)[nH]2)cc1 (stereo unspecified) 20%, Cc1nn(-c2ccccc2)c2sc(C#N)c(N)c12 17%, Cc1nc2ccccc2n1-c1cc(C(C)(C)C)c(O)c(C(C)(C)C)c1 9%, O=c1cc(-c2ccccc2Cl)oc2c(Br)ccc(O)c12 27%, CCOc1ccc(NS(=O)(=O)c2ccc3c(c2)[C@H]2C=CC[C@H]2[C@@H](c2ccc([N+](=O)[O-])cc2)N3)cc1 9%, CC1(C)CC(=O)c2cn(-c3ccc(Cl)cc3)c(=N)c(C#N)c2C1 35%, C=C1C2C[C@H](O)C(C)(C)[C@@]2(O)[C@H](O)C[C@]23C[C@@](C)(O)[C@H](CC[C@H]12)[C@H]3O (stereo partly specified) 30%

Inhibition of ligand binding, active:
O=C(O)c1ccc2c(c1)[C@@H]1C=CC[C@@H]1[C@H](c1ccccn1)N2 81%
